Assay outcomes as filed in PubChem BioAssay.
Cruzain inh noDet – cruzain (T. cruzi) inhibition without detergent; AID 1476; P25779; Potency, µM, usual class: inhibitors; actives 2.3% (n = 200,000); purified cruzain, Z-FR-AMC fluorescence, no detergent; further: nearly all actives have a fitted effect of over 40% in size
Target sequence (P25779 123-467 limits assumed): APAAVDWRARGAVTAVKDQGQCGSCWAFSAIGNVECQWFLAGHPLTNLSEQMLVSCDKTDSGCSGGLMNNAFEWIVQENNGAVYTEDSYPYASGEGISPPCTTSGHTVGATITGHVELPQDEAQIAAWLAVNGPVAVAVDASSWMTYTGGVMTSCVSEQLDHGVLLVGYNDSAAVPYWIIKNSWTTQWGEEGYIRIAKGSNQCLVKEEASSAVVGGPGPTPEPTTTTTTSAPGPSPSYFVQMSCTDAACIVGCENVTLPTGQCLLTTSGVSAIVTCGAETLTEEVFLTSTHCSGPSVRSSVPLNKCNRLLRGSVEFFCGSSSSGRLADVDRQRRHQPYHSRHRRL
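Detergent-free condition (0.00005% Triton X-100) in acetate buffer pH 5.5 with DTT. 1.5 nM enzyme and compound were pre-mixed 15 min, then 2 uM Z-FR-AMC substrate added; reaction progress from fluorescence change between first and third reads (60 s).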
Cruzain inh Det – blocks cruzain activity in presence of Triton detergent. purified cruzain, Z-FR-AMC fluorescence, 0.01% Triton. Potency, µM, usual class: inhibitors. actives 0.43% (n = 200,000); further: nearly all actives have a fitted effect of over 40% in size
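Detergent-containing run (0.01% Triton X-100) in acetate buffer pH 5.5 with 5 mM DTT: enzyme at 1.5 nM final, 15 min compound preincubation at room temperature, then 2 uM Z-FR-AMC substrate. Activity taken as 60 s fluorescence increase at 360/450 nm.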
Numbers stand for hits. Hits are enriched below; roughly 2.5% of the tested compounds scored in any of these assays. The call rests on the fitted dose curve; in most records, active means well fitted curve in the direction sought with a large enough effect; inconclusive means small, poorly fitted or top-dose-only effect, or another doubt; inactive means no such curve, though single readings can be large; an effect the other way counts as inactive or inconclusive.

`CCOC(=O)c1c(C)[nH]c(C(=O)COC(=O)CCSc2ccccc2)c1C` gave Cruzain inh noDet inactive and Cruzain inh Det 25.1µM.
Screening COC(=O)CSc1nnc([C@H](Cc2ccccc2)NC(=O)OC(C)(C)C)o1 returned Cruzain inh noDet inactive and Cruzain inh Det inactive.
Screening COc1ccc(C)cc1NC(=O)c1ccc2c(c1)nnn2C1CCCC1 returned Cruzain inh noDet inactive and Cruzain inh Det inactive.
For O=C(Nc1nnc(SCC(=O)N2CCOCC2)s1)c1ccccc1Cl the results were Cruzain inh noDet inactive and Cruzain inh Det inactive.
For COC(=O)/C=C1/SC(=NC(=O)c2ccccc2)NC1=O the results were Cruzain inh noDet inactive and Cruzain inh Det inactive.
For COc1ccc(NS(=O)(=O)c2ccc(O)c(C(=O)OCC(=O)Nc3ccc4c(c3)OCCO4)c2)cc1 the results were Cruzain inh noDet 7.94µM and Cruzain inh Det inactive.
For Fc1ccc(C(c2ccc(F)cc2)N2CCN(C/C=C\c3ccccc3)CC2)cc1 the results were Cruzain inh noDet inactive and Cruzain inh Det inactive.
For CCOc1ccc(CNC(=O)c2cc3c(=O)n(Cc4cccs4)ccc3nc2C)cc1 the results were Cruzain inh noDet inconclusive and Cruzain inh Det inactive.
Screening Clc1cccc(-n2ncc3c(Nc4ccc5c(c4)OCCO5)ncnc32)c1 returned Cruzain inh noDet inactive and Cruzain inh Det inactive.
For COc1ccc(-c2nn(-c3ccccc3)cc2/C=N/NC(=O)c2cccc(S(=O)(=O)Nc3ccccc3OC)c2)cc1 the results were Cruzain inh noDet 10µM and Cruzain inh Det inactive.
`O=C1C(C=NCc2ccncc2)=C(O)c2ccccc21` gave Cruzain inh noDet inactive and Cruzain inh Det inactive.
COc1cccc(CNC(=O)c2cnc(N3CCCC3)nc2C)c1 was read as Cruzain inh noDet inactive and Cruzain inh Det inactive.
Screening N#Cc1c(/N=C/c2ccco2)oc(-c2ccccc2)c1-c1ccccc1 returned Cruzain inh noDet inactive and Cruzain inh Det inactive.
N#Cc1ccc(Oc2ccc(-c3nc4ccccc4nc3-c3ccccc3)cc2)cc1C#N was read as Cruzain inh noDet inconclusive and Cruzain inh Det inactive.
CCOC(=O)c1cccnc1SCC(=O)Nc1ccc(C)cc1C was read as Cruzain inh noDet inactive and Cruzain inh Det inactive.
O=C(Cn1cnc2c(cnn2-c2ccc(Cl)cc2)c1=O)NC1CCCCC1 was read as Cruzain inh noDet 10µM and Cruzain inh Det inactive.
For CN(C)C(=O)COc1ccc2cc(-c3ccccc3)c(=O)oc2c1 the results were Cruzain inh noDet inconclusive and Cruzain inh Det 28µM.
CC(C)c1ccc(S(=O)(=O)/N=C2/C=C(Sc3ncn[nH]3)C(=O)c3ccccc32)cc1 was read as Cruzain inh noDet 13µM and Cruzain inh Det inactive.
Screening COc1ccccc1-c1nnc(C2CCN(C(=O)c3cccc(C)c3)CC2)o1 returned Cruzain inh noDet inactive and Cruzain inh Det inactive.
Screening CCOC(=O)CNC(=O)O[C@H]1C(=O)c2cc(OC)ccc2O[C@@H]1c1ccc(OC)c(Br)c1 returned Cruzain inh noDet 12.6µM and Cruzain inh Det inactive.
CC(=O)c1ccc(NC(=O)C2CCCN(S(=O)(=O)c3cn(C)cn3)C2)cc1 (stereo unspecified) was read as Cruzain inh noDet inactive and Cruzain inh Det inactive.
`CN1CCN(S(=O)(=O)c2cccc(C(=O)Nc3sc4c(c3-c3nc5ccccc5[nH]3)CCCC4)c2)CC1` gave Cruzain inh noDet 16µM and Cruzain inh Det inactive.
`Cn1c(SCC(=O)Nc2ccc3c(c2)oc2ccccc23)nnc1-c1ccccc1` gave Cruzain inh noDet 13µM and Cruzain inh Det inactive.
Screening O=C(NCc1ccccc1Br)c1ccc(-n2cnc3cccnc32)cc1 returned Cruzain inh noDet inactive and Cruzain inh Det inactive.
Screening CCOc1ccc(C(=O)c2cn(CC(=O)Nc3ccc4c(c3)OCCO4)c3ccc(F)cc3c2=O)cc1 returned Cruzain inh noDet inactive and Cruzain inh Det inactive.
For COc1cccc(C(=O)Nc2nc(-c3nnn(-c4ccccc4C(F)(F)F)c3C)ns2)c1 the results were Cruzain inh noDet inactive and Cruzain inh Det inactive.
`COc1ccc2[nH]c3c(NCCCN4CCCC4=O)ncnc3c2c1` gave Cruzain inh noDet inactive and Cruzain inh Det inconclusive.
Screening CCOc1ccccc1Nc1nnc(-c2cc3cc(Cl)ccc3oc2=O)s1 returned Cruzain inh noDet inactive and Cruzain inh Det inactive.
Screening CCNc1nc(OC)nc(Oc2ccc(=O)[nH]n2)n1 returned Cruzain inh noDet inactive and Cruzain inh Det inactive.
`CCc1ccc(C2C(C#N)=C(N)SC(N)=C2C#N)s1` gave Cruzain inh noDet 16µM and Cruzain inh Det inactive.
For COCCn1c(=O)c(-c2ccccc2)nc2cnc(N(C)C)nc21 the results were Cruzain inh noDet inactive and Cruzain inh Det inactive.
Screening O=C(NCCc1nc2ccccc2[nH]1)c1ccc(F)cc1 returned Cruzain inh noDet 1.3µM and Cruzain inh Det inconclusive.
CCN(Cc1ccccc1)C(=O)CN1C(=O)CSc2ccc(S(=O)(=O)N(CC)CC)cc21 was read as Cruzain inh noDet inactive and Cruzain inh Det inactive.
`O=C(c1cccc(N2C(=O)C3CC=CCC3C2=O)c1)N1CCCCCC1` (stereo unspecified) gave Cruzain inh noDet inactive and Cruzain inh Det inactive.
`COc1cc(OC)cc(-c2nc3ccccc3c(=O)o2)c1` gave Cruzain inh noDet 16µM and Cruzain inh Det inactive.
For CCOc1ccc(CC(=O)NCCc2sc3nc(-c4ccc(F)cc4)nn3c2C)cc1 the results were Cruzain inh noDet inconclusive and Cruzain inh Det inactive.
Screening O=C(c1ccco1)[C@@H]1[C@@H]2C(=O)N(c3ccc(F)cc3)C(=O)[C@@H]2C2c3ccccc3C=CN21 (stereo partly specified) returned Cruzain inh noDet inactive and Cruzain inh Det inactive.
For COc1ccccc1NC(=O)c1ccccc1NC(=O)c1cc(Cl)ccc1NC(=O)c1ccco1 the results were Cruzain inh noDet 16µM and Cruzain inh Det inactive.
Screening COc1cc(/C=C2/SC(=S)N(CC(=O)Nc3nc4ccccc4s3)C2=O)cc(OC)c1OC returned Cruzain inh noDet 13µM and Cruzain inh Det inactive.
O=C(/C=C/c1ccc(Cl)c([N+](=O)[O-])c1)Nc1ccc(N2CCCC2)cc1 was read as Cruzain inh noDet 15.8µM and Cruzain inh Det inactive.
For COC(=O)NC(=S)Nc1ccc(Oc2ccc(Cl)cc2)c(Cl)c1 the results were Cruzain inh noDet inactive and Cruzain inh Det inactive.
For COc1ccc(NS(=O)(=O)c2ccc(N/N=C(\C)c3ccncc3)c([N+](=O)[O-])c2)cc1 the results were Cruzain inh noDet 13µM and Cruzain inh Det inactive.
Screening O=C(O)C(C(=O)O)P(=S)(S)c1ccccc1 (stereo unspecified) returned Cruzain inh noDet inactive and Cruzain inh Det inactive.
`O=C(NNS(=O)(=O)c1ccccc1)c1cc2cc3ccccc3nc2s1` gave Cruzain inh noDet inactive and Cruzain inh Det inactive.
For NC(=O)C1CCN(C(=O)c2ccc3c(c2)N(Cc2cccc(Cl)c2)C(=O)c2ccccc2S3=O)CC1 (stereo unspecified) the results were Cruzain inh noDet inconclusive and Cruzain inh Det inactive.
